# Shown are actives, neighbours in structure and some others; about 19% of the full set was active somewhere.
# HT1080-NT tox = kills 2HG-producing HT-1080-NT fibrosarcoma cells. HT-1080-NT fibrosarcoma viability, CellTiter-Glo ATP luminescence, 48 h. Potency, µM (doses to about 46.1 µM), inactives show at the top dose activity, negative = less viability, most hits filed as cytotoxic. 360,000 tested, 1.6% active. AID 686970;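 further: NT is the 2HG producing partner of a matched IDH1 knockdown line; 0% = DMSO-treated cells and -100% = media-only wells without cells; nearly all actives have a fitted effect of over 55% in size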
#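 Viability of the 2HG-overproducing fibrosarcoma line after 48 hours of compound exposure at 37 degrees C was determined by luminescence with CellTiter-Glo, and concentration-effect curves were then fitted and categorized.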
# DT40 TDP1 CPT = DT40-hTDP1 cell growth loss with CPT | chicken DT40 Tdp1-/-;hTDP1 cells + 20 nM CPT, ATP luminescence, 48 h | Potency, µM (doses to about 46.2 µM), inactives show top-dose activity change, negative = growth inhibition, usual class: inhibitors | 420,000 tested, 12% active; further: nearly all actives have a fitted effect of over 55% in size
#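 Cell growth measured by CellTiter-Glo luminescence after a minimum 48 h, 37 C compound exposure with 20 nM CPT in Tdp1-knockout DT40 cells stably expressing hTDP1, seeded 400/well; qHTS titration format.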
# TDP1 cell noCPT = qHTS for Inhibitors of human tyrosyl-DNA phosphodiesterase 1 (TDP1): qHTS in cells in absence of CPT; 420,000 tested, 15% active; DT40 Tdp1-/- hTDP1 cells, no CPT, ATP luminescence, 48 h; Potency, µM (series often up to 46.2 µM), for inactives: top-dose activity change, negative = growth inhibition, most hits filed as inhibitors; further: nearly all actives have a fitted effect of over 55% in size
#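 DT40 Tdp1-/-;hTDP1 cells, no CPT (DMSO vehicle only), 400 cells/well; compounds pin-transferred; ≥48 hr, 37 °C; CellTiter-Glo 30 min RT dark, luminescence read.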
# KB-3-1 tox = KB-3-1 parental cell cytotoxicity | Potency, µM (top dose mostly 46.1 µM), most hits filed as cytotoxic | KB-3-1 viability, CellTiter-Glo ATP luminescence, 72 h | AID 1347075 | 400,000 tested, 1.4% active; further: nearly all actives have a fitted effect of over 60% in size
#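 Cytotoxicity in the drug-sensitive parental line KB-3-1 was scored as loss of CellTiter-Glo luminescence following 72 h incubation with compound. Values come from curve fitting of normalized concentration-response data.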
# KB-V1 cytotox = KB-V1 MDR subline cytotoxicity; KB-V1 MDR cells viability, CellTiter-Glo, 72 h; Potency, µM (top dose mostly 46.1 µM), hits mostly cytotoxic; 400,000 tested, 3.4% active; AID 1347076; further: nearly all actives have a fitted effect of over 60% in size
#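 Compound-treated KB-V1 multidrug-resistant cells, 72 h, 37 degrees C; viability by CellTiter-Glo. Fitted qHTS curves give the values.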
# HT1080 IDH1KD tx = HT-1080 IDH1 knockdown cell toxicity (counter line); 360,000 tested, 2% active; Potency, µM (top dose mostly 46.1 µM), for inactives: top-dose activity, negative = toxicity, actives largely listed as cytotoxic; HT-1080 IDH1 knockdown viability, ATP luminescence, 48 h;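 further: 0% = DMSO wells and -100% = cell-free medium wells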
#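 Using the IDH1-knockdown HT-1080 line run in the same batch and compound series as the NT line, viability after 48 h at 37 °C was determined by CellTiter-Glo luminescence and expressed as % activity.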
# * = called active by the depositor; i = inactive; ? = inconclusive; . = no result given; [ ] = dose if it differs, or a comment. The call rests on the fitted dose curve; in most records, active means well fitted curve in the direction sought with a large enough effect; inconclusive means small, poorly fitted or top-dose-only effect, or another doubt; inactive means no such curve, though single readings can be large; an effect the other way counts as inactive or inconclusive. Unless noted, on the % scale 0 is the no-effect control and ±100 the full control effect; potency means the concentration at half of the fitted maximal effect.
SMILES,HT1080-NT tox,DT40 TDP1 CPT,TDP1 cell noCPT,KB-3-1 tox,KB-V1 cytotox,HT1080 IDH1KD tx
CCCCCCn1cc(CN2CC(N3CCN(C4CCN(C)CC4)CC3)CS2(=O)=O)nn1 (configuration not stated),12.5%,0.2%,-8.6%,i,i,15.8%
CC(C)c1cccc(-c2csc(C(O)c3ccco3)n2)c1 (configuration not stated),0.2%,?,?,i,i,-27.8%
O=S(=O)(c1ccc2c(c1)C(O)c1ccccc1CC2)C(F)(F)F (configuration not stated),.,.,.,i,i,.
O=C(CNCc1ccccc1)Nc1ccc(F)cc1,-2.9%,-6.8%,-10.1%,i,?,-0.4%
NS(=O)(=O)c1ccc(N2N=C(c3ccccc3)CC2c2cccc(F)c2)cc1 (configuration not stated),-4.1%,?,-23.1%,?,?,-6.2%
COc1cc(C(C)=O)ccc1OCC(=O)Nc1ccc(Cl)c(S(=O)(=O)N2CCOCC2)c1,0.1%,23.1µM*,18.4µM*,i,?,-1.4%
Cc1ccc(C(=O)COC(=O)c2cc(-c3ccc(Cl)cc3)nc3ccccc23)cc1,.,10.3µM*,20.6µM*,i,i,.
Cc1cccc(CN2CCC(n3nccc3NC(=O)CCCc3ccccc3)CC2)c1,-11.6%,?,20.6µM*,i,?,-23.4%
CC(=O)Nc1ccc(S(=O)(=O)NNc2cccc(C)c2)cc1,-29.5%,23.1µM*,?,?,i,-17.2%
O=C(/C=C/c1ccc2c(c1)OCO2)Nc1nncs1,?,1.0%,-5.4%,5.8µM*,i,1.03µM*
CCOC(=O)N1CCC(NC(=O)c2ccc3c(c2)N(Cc2ccc(Cl)cc2)C(=O)c2ccccc2S3(=O)=O)CC1,.,?,23.1µM*,i,i,.
Cc1cc(NC(=O)CSc2nccn2-c2cccc(F)c2)no1,13.5%,?,?,i,16.4µM*,8.0%
CSc1cccc(NC(=O)NNC(=O)C2CCN(S(=O)(=O)N(C)C)CC2)c1,18.1%,-5.8%,17.4%,i,?,1.7%
COc1cc(C(=O)NCCSc2c(C)[nH]c3ccccc23)cc(OC)c1OC,.,?,14.6µM*,i,i,.
O=C(NCC1CCCO1)C(C(=O)c1ccccc1)n1ccccc1=O (configuration not stated),-0.6%,?,10.3µM*,i,?,9.9%
NNc1ccc2c(C(F)(F)F)cc(C(F)(F)F)nc2n1,0.5%,?,?,?,i,2.4%
Cc1ccc(C(=O)CCC(=O)NCc2ccc(Cl)cc2)cc1,0.5%,-10.3%,-6.3%,i,i,14.4%
COc1cccc(-c2ncn(CCc3ccccc3OC)c2C(C)C)c1,13µM*,7.31µM*,5.8µM*,?,11.6µM*,14.6µM*
Cc1ccc(C(C)C)c(OCC(O)CNC2CCCC2)c1 (configuration not stated),-12.0%,23.1µM*,16.4µM*,i,i,-11.0%
CN(C)C(=O)c1c(NC(=O)c2ccco2)sc2c1CCCCC2,1.9%,?,-4.8%,i,i,5.6%
CCCSc1nnc2c(n1)OC(c1ccc(Br)s1)Nc1ccccc1-2 (configuration not stated),.,-8.3%,-27.9%,i,i,.
C[C@H](c1ccccc1)N1C[C@@H](COCc2ccccc2)Oc2cc(N3CC[C@@H](N(C)C)C3)ccc2S1(=O)=O,?,18.4µM*,?,i,i,?
CC(C)(C)NCC(O)COc1c(F)cc(Br)cc1F (configuration not stated),8.5%,-1.4%,-10.6%,i,i,0.2%
CN(C)c1ccc(C2CCc3ccccc3N2C(=O)c2ccccc2)cc1 (configuration not stated),.,11.2µM*,7.94µM*,?,?,.
COc1ccc(OC)c(C(c2nnnn2CCC(C)C)N2CCN(C(=O)c3ccco3)CC2)c1 (configuration not stated),-2.4%,-15.6%,-16.9%,i,?,-5.0%
SMILES,HT1080-NT tox,DT40 TDP1 CPT,TDP1 cell noCPT,KB-3-1 tox,KB-V1 cytotox,HT1080 IDH1KD tx
CC(C)(C)C(=O)Nc1cccc(OC(F)(F)C(F)Cl)c1 (configuration not stated),-2.9%,-7.8%,3.1%,i,i,-3.2%
Cc1ccc2nc(-c3ccncc3)c(Nc3ccc(C(C)C)cc3)n2c1,.,6.51µM*,7.31µM*,i,i,.
CN1C(=O)c2ccccc2C(C(=O)O)C1c1cccc(F)c1 (configuration not stated),25.6%,?,25.9µM*,i,i,12.9%
CCOP(=O)(OCC)C(C#N)=C1SCN(c2ccccc2)CS1,0.6%,?,?,i,?,-0.9%
COc1cc(OC)cc(OCC(O)Cn2cnc3cc(C)c(C)cc32)c1 (configuration not stated),1.5%,?,16.4µM*,i,?,-5.4%
Cc1cccc(NC(=O)CC(=O)Nc2cccc(C)c2)c1,-10.4%,-0.3%,-3.7%,i,i,-14.3%
Cc1cccc(OCc2nc(C#N)c(N3CC(C)CC(C)C3)o2)c1 (configuration not stated),2.6%,6.51µM*,?,i,?,-2.1%
CCCc1nc2ccc(Cl)cn2c1Cc1ccccc1,-1.3%,6.51µM*,4.11µM*,i,i,4.6%
CC(C)(C)C1CCC(=NNC(=O)CN(c2ccccc2)S(C)(=O)=O)CC1 (configuration not stated),15.8%,0.8%,-4.8%,i,i,20.7%
CCOC(=O)c1cc(-c2ccc(F)cc2)n(CCC(=O)NC2CCC(C)CC2)c1C (configuration not stated),.,?,16.4µM*,?,i,.
Cn1c(=O)cc(OCC(=O)NCCCN2CCN(c3cccc(Cl)c3)CC2)c2ccccc21,-1.2%,?,16.4µM*,i,i,-15.2%
COc1ccc(C(=O)Oc2cc(-c3ccc(OC)c(OC)c3)cc(=O)c3c(C)oc(C)c23)cc1,.,?,18.4µM*,i,i,.
CCNC(=O)C1(C)CCCN(Cc2csc(-c3ccc(Cl)cc3)n2)C1 (configuration not stated),0.461µM*,-108.6%,-102.7%,?,i,?
Cn1c(=O)[nH]c(=O)c2c1nc1n2CC(COc2ccc3ccccc3c2)O1 (configuration not stated),-4.1%,3.6%,-19.8%,i,i,0.2%
